Results reported in ChEMBL document CHEMBL4513141, “CO-ADD screening of NIH (USA) - Clinical Collection” (2021).
Entries with a potency or affinity are not part of this list.

Key:
Klebsiella pneumoniae = conditions: Concentration 20 uM; ASSAY_TEST Inhibition of Bacterial Growth; detection method Absorption (OD600); MEDIA CAMHB; plate type 384well; NBS; CORNING #3640; time 18 hr
Candida albicans = conditions: 20 µM
Cryptococcus neoformans = conditions: Concentration 20 uM; ASSAY_TEST Inhibition of Fungal Growth; detection method Resazurin; Absorption (OD600-OD570); plate type 384well; NBS; CORNING #3640

Row | Compound | Inhibition (Klebsiella pneumoniae) | Inhibition (Candida albicans) | Inhibition (Cryptococcus neoformans)
1 | N#Cc1ccc(C(c2ccc(C#N)cc2)n2cncn2)cc1 [LETROZOLE] | 9.79% | 2.89% | -8.63%
2 | COc1cc(/C=C/c2ccc(O)cc2)cc(OC)c1 [PTEROSTILBENE] | 7.46% | 3.65% | -0.34%
3 | CCOC(=O)O[C@]1(C(=O)OCCl)CC[C@H]2[C@@H]3CCC4=CC(=O)C=C[C@]4(C)[C@H]3[C@@H](O)C[C@@]21C [LOTEPREDNOL ETABONATE] | 0.28% | 4.45% | 0.62%
4 | CCc1cccc2c3c([nH]c12)C(CC)(CC(=O)O)OCC3 (centres undefined) [ETODOLAC] | 6.96% | 1.19% | -2.08%
5 | C[C@]12C=CC(=O)C=C1CC[C@@H]1[C@@H]2C(=O)C[C@@]2(C)[C@H]1CC[C@]2(O)C(=O)CO [PREDNISONE] | 18.73% | 1.91% | -7.34%
6 | CC(C)c1ccc2c(c1)c(SC(C)(C)C)c(CC(C)(C)C(=O)O)n2Cc1ccc(Cl)cc1 | 11.6% | 1.56% | -9.17%
7 | CN(C)CCN(Cc1ccccc1)c1ccccn1.Cl [TRIPELENNAMINE HYDROCHLORIDE] | 2.28% | 5.56% | 2.92%
8 | CCOC(=O)[C@H](CCc1ccccc1)N[C@@H](C)C(=O)N1Cc2ccccc2C[C@H]1C(=O)O.Cl [QUINAPRIL HYDROCHLORIDE] | 14.37% | 3.86% | -5.15%
9 | OCCN1CCN(CCCN2c3ccccc3Sc3ccc(Cl)cc32)CC1 [PERPHENAZINE] | 14.78% | 3.82% | 23.91%
10 | Nc1nc2c(ncn2COC(CO)CO)c(=O)[nH]1 [GANCICLOVIR] | 11.05% | 0% | -0.42%
11 | CS(=O)(=O)O.Cc1ccc(NC(=O)c2ccc(CN3CCN(C)CC3)cc2)cc1Nc1nccc(-c2cccnc2)n1 [IMATINIB MESYLATE] | 14.57% | 2.45% | 9.11%
12 | CS(=O)(=O)c1ccc(-c2cc(Br)sc2-c2ccc(F)cc2)cc1 [DUP-697] | 2.25% | 5.12% | -8.07%
13 | CN1CCN(CC/C=C2/c3ccccc3Sc3ccc(S(=O)(=O)N(C)C)cc32)CC1 [THIOTHIXENE] | 0.07% | 2.99% | -5.03%
14 | CC(C)Oc1ccc2c(=O)c(-c3ccccc3)coc2c1 [IPRIFLAVONE] | 12.22% | 3.92% | 2.68%
15 | CCCSc1ccc2[nH]c(NC(=O)OC)nc2c1 [ALBENDAZOLE] | 3.18% | 2.62% | 42.52%
16 | C/C=C1/[C@H]2C=C(C)C[C@]1(N)c1ccc(O)nc1C2 | 13.99% | 2.85% | -7.02%
17 | CC(=O)Nc1nnc(S(N)(=O)=O)s1 [ACETAZOLAMIDE] | 10.3% | 4.56% | -2.97%
18 | COc1ccccc1OCC(O)COC(N)=O (centres undefined) [METHOCARBAMOL] | 10.57% | 3.99% | -8.85%
19 | CCCCC(=O)N(Cc1ccc(-c2ccccc2-c2nnn[nH]2)cc1)[C@H](C(=O)O)C(C)C | 7.53% | 3.96% | -1.97%
20 | CCOC(=O)[C@H](CCc1ccccc1)N[C@@H](C)C(=O)N1[C@H](C(=O)O)C[C@@H]2CCC[C@@H]21 | 20.74% | 1.9% | -1.7%

Row | Compound | Inhibition (Klebsiella pneumoniae) | Inhibition (Candida albicans) | Inhibition (Cryptococcus neoformans)
21 | O=C1c2c(O)cc(O)cc2O[C@H](c2ccc(O)c(O)c2)[C@H]1O [(+)-TAXIFOLIN] | 12.56% | 3.72% | -3.68%
22 | COc1nc(C)nc(Cl)c1NC1=NCCN1.Cl [MOXONIDINE HYDROCHLORIDE] | 3.54% | 3.01% | 0.52%
23 | O=C1CCc2ccc(OCCCCN3CCN(c4cccc(Cl)c4Cl)CC3)cc2N1 [ARIPIPRAZOLE] | 2.6% | -0.97% | 6.93%
24 | CCCC(CCC)C(=O)O [VALPROIC ACID] | 1.95% | 5.05% | -4.42%
25 | COc1cc2nc(N3CCN(C(=O)C4COc5ccccc5O4)CC3)nc(N)c2cc1OC (centres undefined) [DOXAZOSIN] | 13.22% | 3.14% | 2.35%
26 | CC1=Nc2ccc(Cl)cc2S(=O)(=O)N1 [DIAZOXIDE] | 19.87% | 4.07% | -6.19%
27 | Cl.O=C(NCC1CCCCN1)c1cc(OCC(F)(F)F)ccc1OCC(F)(F)F (centres undefined) | 7.49% | 3.33% | -9.22%
28 | COC(=O)C1=C(C)NC(C)=C(C(=O)OCC(C)C)C1c1ccccc1[N+](=O)[O-] (centres undefined) [NISOLDIPINE] | 25.81% | 6.12% | 42.23%
29 | CCN1CCCC1CNC(=O)c1cc(S(=O)(=O)CC)c(N)cc1OC (centres undefined) [AMISULPRIDE] | 4.49% | 1.45% | -4%
30 | CCCc1nc(C)c2c(O)nc(-c3cc(S(=O)(=O)N4CCN(CC)CC4)ccc3OCC)nn12.O=C(O)CC(O)(CC(=O)O)C(=O)O | 10.86% | 4.67% | -15.39%
31 | COc1ccc2cc([C@H](C)C(=O)[O-])ccc2c1.[Na+] [NAPROXEN SODIUM] | 13.03% | 9.05% | -1.8%
32 | O=c1c(O[C@@H]2O[C@H](CO)[C@H](O)[C@H](O)[C@H]2O)c(-c2ccc(O)c(O)c2)oc2cc(O)cc(O)c12 [HYPEROSIDE] | 17.1% | 1.21% | -13.27%
33 | Cl.O.O=C1N(c2ccccc2)c2ccccc2C1(Cc1ccncc1)Cc1ccncc1 | 9.02% | 3.32% | -6.67%
34 | O=C(O)CCc1nc(-c2ccccc2)c(-c2ccccc2)o1 [OXAPROZIN] | 16.28% | 18.9% | -4.51%
35 | O=C(O)c1cc(-c2ccc(F)cc2F)ccc1O [DIFLUNISAL] | 3.43% | 13.4% | -3.56%
36 | CC(=O)OCC(=O)NCCCOc1cccc(CN2CCCCC2)c1.Cl [ROXATIDINE ACETATE HYDROCHLORIDE] | 15.18% | 3.06% | -4.65%
37 | NS(=O)(=O)c1cc2c(cc1C(F)(F)F)NCNS2(=O)=O [HYDROFLUMETHIAZIDE] | 13.59% | -0.33% | -2.31%
38 | O=C1C(CC[S+]([O-])c2ccccc2)C(=O)N(c2ccccc2)N1c1ccccc1 (centres undefined) [SULFINPYRAZONE] | 13.98% | 4.96% | -8.91%
39 | Cc1ncc([N+](=O)[O-])n1CC(O)CCl (centres undefined) [ORNIDAZOLE] | 14.36% | 2.15% | -1.25%
40 | CSc1nc2cc(Cl)c(Oc3cccc(Cl)c3Cl)cc2[nH]1 [TRICLABENDAZOLE] | -0.37% | 7.82% | -2.96%

Row | Compound | Inhibition (Klebsiella pneumoniae) | Inhibition (Candida albicans) | Inhibition (Cryptococcus neoformans)
41 | Cl.Nc1nc2ccc(OC(F)(F)F)cc2s1 | 11.2% | 2.98% | -9.1%
42 | CNC(=C[N+](=O)[O-])NCCSCc1csc(CN(C)C)n1 [NIZATIDINE] | 14.45% | 0.73% | -0.19%
43 | COc1ccc([C@@H]2Sc3ccccc3N(CCN(C)C)C(=O)[C@@H]2OC(C)=O)cc1.Cl [DILTIAZEM HYDROCHLORIDE] | 11.57% | 4.02% | 1.8%
44 | CN1CCN(CCCN2c3ccccc3Sc3ccc(Cl)cc32)CC1.O=C(O)/C=C\C(=O)O.O=C(O)/C=C\C(=O)O [PROCHLORPERAZINE MALEATE] | 14.2% | 3.08% | -1.92%
45 | CCC(CO)NCCNC(CC)CO (centres undefined) | 10.98% | 2.36% | -1.69%
46 | Cc1cccc(C)c1NC(=O)C1CCCCN1C.Cl (centres undefined) [MEPIVACAINE HYDROCHLORIDE] | 9.49% | -0.43% | -0.84%
47 | COc1ccc(/C=C/C(=O)Nc2ccccc2C(=O)O)cc1OC | 8.22% | 4.95% | 4.45%
48 | CCN1CC(CCN2CCOCC2)C(c2ccccc2)(c2ccccc2)C1=O.Cl (centres undefined) | 1.35% | 4.41% | -0.87%
49 | Cl.c1ccc2c(c1)CCCC2C1=NCCN1 (centres undefined) [TETRAHYDROZOLINE HYDROCHLORIDE] | 14.26% | 3.03% | -3.23%
50 | CCN(CC)CCOC(=O)C1(C2CCCCC2)CCCCC1.Cl [DICYCLOMINE HYDROCHLORIDE] | 5.74% | 3.82% | -0.13%
51 | Cc1occc(=O)c1O [MALTOL] | 10.28% | 4.42% | -2.15%
52 | Cc1cnc(C(=O)NCCc2ccc(S(=O)(=O)NC(=O)NC3CCCCC3)cc2)cn1 [GLIPIZIDE] | 8.44% | 3.06% | -1.88%
53 | CCCNCC(O)COc1ccccc1C(=O)CCc1ccccc1 (centres undefined) [PROPAFENONE] | 6.97% | 0.01% | -5.76%
54 | COCCOC(=O)C1=C(C)NC(C)=C(C(=O)OC(C)C)C1c1cccc([N+](=O)[O-])c1 (centres undefined) [NIMODIPINE] | 1.9% | 5.34% | -7.18%
55 | OC[C@H]1O[C@@H](Oc2cc(O)cc(/C=C/c3ccc(O)cc3)c2)[C@H](O)[C@@H](O)[C@@H]1O [PICEID] | 6.92% | 3.19% | -0.2%
56 | Cl.O=C(c1ccc(OCCN2CCCCC2)cc1)c1c(-c2ccc(O)cc2)sc2cc(O)ccc12 [RALOXIFENE HYDROCHLORIDE] | 7.01% | 0.43% | -13.3%
57 | CC(C(=O)[O-])c1ccc(CC2CCCC2=O)cc1.[Na+] (centres undefined) [LOXOPROFEN SODIUM] | 6.48% | 2.26% | -10.19%
58 | COC(=O)Nc1nc2cc(C(=O)c3ccccc3)ccc2[nH]1 [MEBENDAZOLE] | 11.43% | 4.65% | 41.35%
